Measured values: PubChem BioAssay (NCATS)
Unmarked numbers belong to inactive results. Records with an inconclusive call do not appear. Where a call stands in place of a potency, no number is given. Calls of active or inactive are those of the source. Unless noted, the call rests on the fitted dose curve; in most records, active means well fitted curve in the direction sought with a large enough effect; inconclusive means small, poorly fitted or top-dose-only effect, or another doubt; inactive means no such curve, though single readings can be large; an effect the other way counts as inactive or inconclusive.

Tests used:
[1] = molecular target: Rap guanine nucleotide exchange factor 3 (Homo sapiens) (UniProt O95398); experiment: Confirmatory qHTS for antagonist of cAMP-regulated guanine nucleotide exchange factor 3 (EPAC1) (AID 1645880); further: nearly all actives have a fitted effect of over 55% in size
Summary of the method: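 Nucleotide exchange uses 100 nM EPAC1, 250 nM RAP1B-BODIPY-GDP and 50 uM GDP, with compounds in a concentration-titration series. After 5 min at room temperature, fluorescence (480 nm ex/540 nm em) is read every 5 min for 30 min. Data are normalized to control ATA and DMSO.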

[2] = molecular target: Rap guanine nucleotide exchange factor 3 (Homo sapiens) (UniProt O95398); experiment: Confirmatory qHTS for agonist of cAMP-regulated guanine nucleotide exchange factor 3 (EPAC1) (AID 1645881); further: potency means the concentration at half of the fitted maximal effect; nearly all actives have a fitted effect of over 75% in size
[3] = molecular target: Rap guanine nucleotide exchange factor 4 (Homo sapiens) (UniProt Q8WZA2); experiment: Confirmatory qHTS for agonist of cAMP-regulated guanine nucleotide exchange factor 4 (EPAC2) (AID 1645884);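 further: nucleotide exchange releases bodipy-GDP from Rap1 and this lowers its fluorescence; potency means the concentration at half of the fitted maximal effect; nearly all actives have a fitted effect of over 65% in size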
[4] = molecular target: Rap guanine nucleotide exchange factor 4 (Homo sapiens) (UniProt Q8WZA2); experiment: Confirmatory qHTS for antagonist of cAMP-regulated guanine nucleotide exchange factor 4 (EPAC2) (AID 1645885); further: potency means the concentration at half of the fitted maximal effect; nearly all actives have a fitted effect of over 25% in size
[5] = molecular target: Rap guanine nucleotide exchange factor 3 (Homo sapiens) (UniProt O95398); experiment: Counterscreen qHTS for agonist of cAMP-regulated guanine nucleotide exchange factor 3 (EPAC1) (AID 1645889); further: potency means the concentration at half of the fitted maximal effect; nearly all actives have a fitted effect of over 40% in size
Summary of the method: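 Measured: fluorescence of BODIPY-GDP bound to Rap1B, which falls as exchange proceeds. Conditions include 50 uM competing GDP, 5 and 30 min reads, and a later cAMP challenge for antagonist detection.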

[6] = AP1 Signaling Pathway (AID 357; active means well fitted curve in either direction with a large enough effect, not every such curve was filed as active;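 further: ME-180 reporter cells stimulated with EGF at its EC50 level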)
Summary of the method: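 Modulation of EGF-driven AP-1 transcription was assessed with a beta-lactamase reporter in ME-180 cells. Compound and EC50 EGF were co-incubated 5 hours at 37 °C before 2.5-hour CCF4 loading at room temperature and dual-emission reading.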

[7] = Stat Signaling Pathway (AID 446; active means well fitted curve in either direction with a large enough effect, not every such curve was filed as active;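 further: ME-180 cervical cancer cells given 40 pM IL-6 alongside compound; SIE-controlled beta-lactamase reporter measured as 460/530 nm FRET emission ratio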)
Summary of the method: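 Reporter line: ME-180 cervical carcinoma, SIE-beta-lactamase. Treatment: compound with 40 pM IL-6, 5 hrs, 37 C, in low-serum OPTI-MEM with 10 mM HEPES pH 7.3. Detection: 460/530 nm fluorescence.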

[8] = molecular target: Glucocorticoid receptor (Homo sapiens) (UniProt P04150); experiment: GR-EFC Redistribution (AID 451; calls by dose curve; further: potency means the concentration at half of the fitted maximal effect); conditions: CHO-K1 GR-EFC translocation, beta-gal luminescence, 2 h
Summary of the method: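 CHO-K1 cells stably expressing nuclear-localized β-gal enzyme acceptor and GR fused C-terminally to the enzyme donor fragment; ligand-driven nuclear translocation restores β-gal by complementation. Compounds titrated up to 46 uM final, 2 h at 37 °C; luminescence read.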

[9] = molecular target: Mitogen-activated protein kinase 10 (Mus musculus) (UniProt Q61831); experiment: JNK3 AlphaScreen Assay (AID 530; active means well fitted curve in either direction with a large enough effect, not every such curve was filed as active;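 further: kinase came from lysate of stimulated human HepG2 cells; signal reports phosphorylation of biotinylated GST-cJun 1-79 at Ser73 with 10 µM ATP; series mostly up to about 57 µM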)
Summary of the method: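 JNK3 came from HepG2 lysates pre-activated with IL-1beta and TNF-alpha and phosphorylated biotinylated GST-cJun (1-79) at 10 uM ATP, pH 7.6, room temperature. Compounds were titrated. AlphaScreen signal used anti-phospho-cJun (Ser73) antibody.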

[10] = molecular target: 3',5'-cyclic-AMP phosphodiesterase 4B (Homo sapiens) (UniProt Q07343); experiment: qHTS Assay for Inhibitors of PDE-IV (AID 607; active means well fitted activation curve with a large enough effect in the main read-out, with a control signal flat, not every such curve was filed as active)
Summary of the method: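 Cell-based read-out of cAMP via a modified cyclic nucleotide-gated channel and membrane potential dye (535/590 nm) in HEK293 cells expressing PDE4 endogenously. Compounds tested up to 22.9 uM final; 100 uM RO 20-1724 reference.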

[11] = molecular target: Ubiquitin carboxyl-terminal hydrolase 1 (Homo sapiens) (UniProt O94782); experiment: Inhibitors of USP1/UAF1: Pilot qHTS (AID 504865);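 further: rhodamine fluorescence freed from ubiquitin-rhodamine substrate followed over time; top concentration of the series differs between compounds; nearly all actives have a fitted effect of over 35% in size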
Summary of the method: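 1nM USP1/UAF1 + cpd, 15 min RT; start w/ Ub-Rho 150nM final; kinetic FL 480/540 nm, 6 reads q60 s. Buffer 50mM HEPES pH 7.8, 0.5mM EDTA, 1mM TCEP, 0.01% Tween-20, 0.1 mg/ml BSA.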

Chain of Rap guanine nucleotide exchange factor 4 (Homo sapiens) (Q8WZA2 whole entry, looked up): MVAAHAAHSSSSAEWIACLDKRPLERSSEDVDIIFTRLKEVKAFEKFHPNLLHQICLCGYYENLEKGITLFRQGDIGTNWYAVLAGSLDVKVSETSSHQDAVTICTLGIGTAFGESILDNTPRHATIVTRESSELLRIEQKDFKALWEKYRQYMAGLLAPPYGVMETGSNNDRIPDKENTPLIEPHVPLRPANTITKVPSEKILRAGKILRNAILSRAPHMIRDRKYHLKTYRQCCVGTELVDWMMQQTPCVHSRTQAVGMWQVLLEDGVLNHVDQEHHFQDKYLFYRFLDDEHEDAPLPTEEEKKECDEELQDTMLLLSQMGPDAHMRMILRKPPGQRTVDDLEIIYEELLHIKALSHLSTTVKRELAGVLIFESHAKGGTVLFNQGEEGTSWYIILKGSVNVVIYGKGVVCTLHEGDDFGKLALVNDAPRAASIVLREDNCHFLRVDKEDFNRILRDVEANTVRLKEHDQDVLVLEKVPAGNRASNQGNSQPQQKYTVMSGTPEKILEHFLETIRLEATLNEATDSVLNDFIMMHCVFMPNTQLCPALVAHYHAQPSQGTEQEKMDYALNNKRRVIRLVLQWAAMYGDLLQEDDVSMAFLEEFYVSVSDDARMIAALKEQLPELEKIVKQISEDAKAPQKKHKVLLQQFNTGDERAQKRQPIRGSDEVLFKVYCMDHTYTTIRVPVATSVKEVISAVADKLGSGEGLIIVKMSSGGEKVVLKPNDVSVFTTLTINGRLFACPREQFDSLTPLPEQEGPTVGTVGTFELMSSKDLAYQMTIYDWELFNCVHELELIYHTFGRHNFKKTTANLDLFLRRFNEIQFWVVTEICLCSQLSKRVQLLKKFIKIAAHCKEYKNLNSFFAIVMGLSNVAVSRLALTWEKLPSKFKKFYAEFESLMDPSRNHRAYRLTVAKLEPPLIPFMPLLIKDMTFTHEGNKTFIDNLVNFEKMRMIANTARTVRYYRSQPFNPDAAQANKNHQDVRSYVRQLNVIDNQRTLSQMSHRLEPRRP
Chain of Rap guanine nucleotide exchange factor 3 (Homo sapiens) (O95398 whole entry, looked up): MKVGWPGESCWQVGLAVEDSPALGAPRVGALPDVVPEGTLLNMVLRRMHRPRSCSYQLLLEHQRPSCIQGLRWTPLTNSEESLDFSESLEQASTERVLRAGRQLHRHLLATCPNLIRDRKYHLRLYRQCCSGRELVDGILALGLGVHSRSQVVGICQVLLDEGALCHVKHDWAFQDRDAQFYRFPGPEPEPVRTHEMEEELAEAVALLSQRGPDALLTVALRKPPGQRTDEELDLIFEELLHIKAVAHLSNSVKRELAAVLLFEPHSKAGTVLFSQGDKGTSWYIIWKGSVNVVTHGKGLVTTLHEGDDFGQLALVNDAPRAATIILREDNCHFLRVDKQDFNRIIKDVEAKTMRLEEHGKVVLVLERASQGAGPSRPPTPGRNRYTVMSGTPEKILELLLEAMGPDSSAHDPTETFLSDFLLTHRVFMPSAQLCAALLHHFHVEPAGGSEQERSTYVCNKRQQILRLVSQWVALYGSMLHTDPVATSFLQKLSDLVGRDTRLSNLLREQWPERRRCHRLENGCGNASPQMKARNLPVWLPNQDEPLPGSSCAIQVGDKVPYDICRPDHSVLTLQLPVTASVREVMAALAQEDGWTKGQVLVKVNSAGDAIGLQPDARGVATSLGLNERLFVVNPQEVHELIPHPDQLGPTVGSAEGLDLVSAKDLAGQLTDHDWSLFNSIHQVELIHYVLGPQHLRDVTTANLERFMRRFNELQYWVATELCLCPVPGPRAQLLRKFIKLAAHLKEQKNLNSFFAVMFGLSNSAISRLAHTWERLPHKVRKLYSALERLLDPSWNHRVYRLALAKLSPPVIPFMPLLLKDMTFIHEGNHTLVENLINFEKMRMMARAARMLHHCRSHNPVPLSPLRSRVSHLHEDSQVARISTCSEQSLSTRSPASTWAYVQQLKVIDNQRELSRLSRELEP
Chain of Glucocorticoid receptor (Homo sapiens) (P04150 whole entry, looked up, the tested form may be a part): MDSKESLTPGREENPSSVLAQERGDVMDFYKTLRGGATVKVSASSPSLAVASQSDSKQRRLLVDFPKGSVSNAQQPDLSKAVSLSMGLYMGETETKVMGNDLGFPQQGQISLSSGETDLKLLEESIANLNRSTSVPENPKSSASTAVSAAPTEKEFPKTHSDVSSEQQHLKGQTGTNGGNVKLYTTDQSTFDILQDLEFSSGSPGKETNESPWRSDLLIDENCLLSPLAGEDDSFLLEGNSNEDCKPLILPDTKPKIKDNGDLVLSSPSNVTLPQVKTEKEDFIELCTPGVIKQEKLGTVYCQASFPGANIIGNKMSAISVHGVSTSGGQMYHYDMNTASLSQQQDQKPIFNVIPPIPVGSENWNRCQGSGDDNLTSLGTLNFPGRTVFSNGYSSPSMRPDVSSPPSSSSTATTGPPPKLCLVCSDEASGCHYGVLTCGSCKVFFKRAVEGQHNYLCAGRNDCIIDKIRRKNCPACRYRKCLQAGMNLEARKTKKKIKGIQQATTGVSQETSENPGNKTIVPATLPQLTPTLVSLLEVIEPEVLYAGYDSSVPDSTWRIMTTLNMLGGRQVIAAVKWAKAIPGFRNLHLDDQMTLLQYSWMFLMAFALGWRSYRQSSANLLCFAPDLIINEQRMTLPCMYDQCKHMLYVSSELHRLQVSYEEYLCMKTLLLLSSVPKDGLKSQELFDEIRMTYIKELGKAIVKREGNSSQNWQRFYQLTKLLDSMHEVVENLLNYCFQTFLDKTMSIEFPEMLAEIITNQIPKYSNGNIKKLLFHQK
Chain of Ubiquitin carboxyl-terminal hydrolase 1 (Homo sapiens) (O94782 whole entry, looked up): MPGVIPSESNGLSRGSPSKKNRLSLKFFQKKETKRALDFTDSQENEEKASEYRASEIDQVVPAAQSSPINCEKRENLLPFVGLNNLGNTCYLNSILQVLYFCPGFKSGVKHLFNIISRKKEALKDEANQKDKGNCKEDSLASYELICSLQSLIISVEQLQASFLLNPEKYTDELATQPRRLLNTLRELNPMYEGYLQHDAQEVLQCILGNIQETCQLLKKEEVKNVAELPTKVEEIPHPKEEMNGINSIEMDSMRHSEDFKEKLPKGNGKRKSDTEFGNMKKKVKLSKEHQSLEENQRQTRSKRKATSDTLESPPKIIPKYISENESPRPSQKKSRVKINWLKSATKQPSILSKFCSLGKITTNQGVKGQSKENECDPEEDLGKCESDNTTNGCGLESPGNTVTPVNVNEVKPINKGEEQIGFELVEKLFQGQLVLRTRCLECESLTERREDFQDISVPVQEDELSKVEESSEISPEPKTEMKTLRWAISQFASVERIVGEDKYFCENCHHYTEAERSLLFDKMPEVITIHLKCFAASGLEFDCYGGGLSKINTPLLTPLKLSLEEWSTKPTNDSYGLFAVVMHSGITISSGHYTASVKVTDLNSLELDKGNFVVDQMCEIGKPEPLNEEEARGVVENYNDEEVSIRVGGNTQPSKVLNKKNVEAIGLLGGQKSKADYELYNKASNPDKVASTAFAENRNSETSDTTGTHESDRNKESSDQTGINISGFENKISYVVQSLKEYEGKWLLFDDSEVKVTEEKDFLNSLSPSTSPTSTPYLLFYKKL
Chain of 3',5'-cyclic-AMP phosphodiesterase 4B (Homo sapiens) (Q07343 whole entry, looked up): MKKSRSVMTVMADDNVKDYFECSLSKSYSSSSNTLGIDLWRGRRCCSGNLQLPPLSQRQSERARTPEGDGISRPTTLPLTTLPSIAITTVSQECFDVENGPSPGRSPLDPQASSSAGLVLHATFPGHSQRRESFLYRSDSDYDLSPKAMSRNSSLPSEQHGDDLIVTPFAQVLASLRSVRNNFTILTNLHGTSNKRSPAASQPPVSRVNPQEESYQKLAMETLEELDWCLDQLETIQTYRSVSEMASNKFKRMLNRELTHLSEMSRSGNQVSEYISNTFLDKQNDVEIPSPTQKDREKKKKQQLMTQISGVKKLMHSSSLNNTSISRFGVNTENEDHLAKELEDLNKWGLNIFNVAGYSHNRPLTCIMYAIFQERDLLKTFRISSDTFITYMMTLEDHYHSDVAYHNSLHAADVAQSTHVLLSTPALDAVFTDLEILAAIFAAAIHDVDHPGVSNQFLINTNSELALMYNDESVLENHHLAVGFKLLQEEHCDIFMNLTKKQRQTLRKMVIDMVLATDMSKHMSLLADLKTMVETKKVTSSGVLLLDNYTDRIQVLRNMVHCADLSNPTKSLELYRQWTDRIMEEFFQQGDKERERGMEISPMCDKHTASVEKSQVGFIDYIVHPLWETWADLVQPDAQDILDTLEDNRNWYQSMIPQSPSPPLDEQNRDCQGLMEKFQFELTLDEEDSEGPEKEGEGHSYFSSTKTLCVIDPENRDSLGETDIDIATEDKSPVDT

| Structure (SMILES) | Potency [1] | Potency [2] | Potency [3] | Potency [4] | Potency [5] | outcome [6] | outcome [7] | Potency [8] [µM] | Potency [9] | outcome [10] | Potency [11] |
| --- | --- | --- | --- | --- | --- | --- | --- | --- | --- | --- | --- |
| O=C1NC(=O)C2(N1)C(=O)c1cccc3cccc2c13 (stereo unspecified) | inactive | 112 µM (active) | 100 µM (active) | 47.8 µM (active) | 44.7 µM (active) |  |  |  |  |  |  |
| CC[N+]1(C)[C@@H]2CC[C@H]1CC(OC(=O)[C@H]1CC[C@@](C(=O)OC3C[C@H]4CC[C@@H](C3)[N+]4(C)CC)(c3ccccc3)c3ccccc31)C2 (stereo partly specified) |  |  |  |  |  | inactive | inactive | > 20.6 | inactive | inactive | inactive |
